An excerpt weighted towards active compounds, which were near 3.2% of everything screened.
PGC1a acetyl inh: PGC1a acetylation modulation, inhibitor mode; U2OS PGC1a acetylation, AlphaScreen anti-acetyl-lysine; with virally co-expressed GCN5 acetyltransferase; inhibition, % at 15.6 µM; hit rate 0.17% among 350,000; AID 651687;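 active means every replicate shows inhibition of at least 40%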
Ecoli rRNA inh: selective bacterial rRNA inhibition in E. coli | E. coli WT GFP vs humanized-ribosome RFP mutants, fluorescence, 24 h; active compounds read low; DMSO median 0, no signal -100 | GFP signal change (wild-type ribosome), % (no concentration beside the values) | hit rate 1.6% among 350,000 | AID 720706;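 active means significant combined selectivity score with lowered wild-type GFP, culture density cut under 30%, mutant RFP and density less affected; inactive means any of these conditions unmet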
CaV13 FRET inh: Primary screen for inhibitors of IQ motif and Ca2+-dependent inactivation inhibitor domain binding in CACNA1D, Förster resonance energy transfer in living cells, …. HEK cells, CFP/YFP FRET ICDI-IQ, plate reader, 10 min; percent FRET-ratio fall versus neutral wells. hit rate 0.098% among 340,000. AID 743397. inhibition, % at 12.3 µM;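 active means mean replicate inhibition of at least 30% and at least 1% of replicates passing that level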
ERAP1 inh: inhibitors of human ERAP1 aminopeptidase. hit rate 0.15% among 340,000. inhibition, % at 10.7 µM. recombinant ERAP1, Leu-AMC fluorescence, 60 min;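 active means mean replicate inhibition of at least 30%, or all replicates individually reaching that 30% level; inactive means mean below 30% and not every replicate reaching it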
GSIS activator: GLuc luminescence reporter in INS-1E cells, primary screen for activators of glucose-dependent secretion of insulin; INS-1E GLuc reporter insulin secretion, 2-3 h; hit rate 0.61% among 370,000; activation, % at 16.6 µM;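 active means lowest replicate activation of at least 40%, so every replicate reaches that level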
DENV2 CPE rescue: inhibitors of DENV2 cytopathic effect. DENV2-infected cells, cytopathic effect rescue, plate reader. CPE inhibition, % at 9.99 µM. hit rate 1.7% among 350,000; in the data active means CPE inhibition above about 20%, passing the limit was not always enough; tested in BHK-21 cells
Large screens that a line does not name were inactive.

CS(=O)(=O)Nc1ccc2c(c1)[C@H]1C[C@@H](CC(=O)N3CCOCC3)O[C@H](CO)[C@H]1O2	none (no result: CaV13 FRET inh)
O=C(O)c1cc(S(=O)(=O)N2CCN(C(c3ccccc3)c3ccccc3)CC2)ccc1Cl	Ecoli rRNA inh -16
C[C@@H]1CN([C@H](C)CO)C(=O)Cc2cc(NC(=O)CCCCCC(=O)Nc3ccccc3N)ccc2O[C@H]1CN(C)Cc1ccc(-c2ccccc2)cc1	DENV2 CPE rescue inconclusive (no result: CaV13 FRET inh)
COc1ccc(NC(=O)CN(C)C(=O)c2oc3ccccc3c2C)cc1	none (no result: PGC1a acetyl inh)
CCc1c(C(=O)Nc2ccc(C)c(C)c2)[nH]c(C)c1C(C)=O	GSIS activator 114
COc1ccc(C(=O)NC(=S)NCc2cccnc2)cc1OC	Ecoli rRNA inh -28.5
CCCNC(=O)Nc1ccc2c(c1)C(=O)N(C)C[C@H](OC)[C@@H](C)CN(Cc1cccnc1)[C@H](C)CO2	none (no result: CaV13 FRET inh)
C[C@H]1CCCCO[C@@H](CN(C)C(=O)C2CCCCC2)[C@@H](C)CN([C@@H](C)CO)C(=O)c2cc(NC(=O)c3ccncc3)ccc2O1	DENV2 CPE rescue inconclusive (no result: CaV13 FRET inh)
COc1ccc(CN(C)C[C@H]2Oc3ccc(NS(=O)(=O)c4c(C)noc4C)cc3C(=O)N([C@@H](C)CO)C[C@@H]2C)cc1	DENV2 CPE rescue 25 (no result: CaV13 FRET inh)
Cc1ccc(C(=O)c2coc3cc([N+](=O)[O-])c(O)c([N+](=O)[O-])c23)cc1	Ecoli rRNA inh -48 (no result: PGC1a acetyl inh)
O=C(CS(=O)(=O)c1cn(CC(=O)N2CCOCC2)c2ccccc12)Nc1ccccc1	GSIS activator 40.2 (no result: PGC1a acetyl inh)
CCCC#Cc1ccc2c(c1)[C@@H]1[C@@H](CCN1S(=O)(=O)c1ccccc1C)[C@@H](CO)N2	DENV2 CPE rescue 65.7 (no result: PGC1a acetyl inh, CaV13 FRET inh)
COc1ccc(-n2nc(C#N)c(Cl)cc2=O)cc1	PGC1a acetyl inh 89.9, Ecoli rRNA inh -43.1
CCCc1cc(CNC(=O)C2CCC(=O)N(CCc3cccc(F)c3)C2)on1 (stereo not given)	DENV2 CPE rescue 55
CC(C)NC(=O)N(C)C[C@H]1Oc2ccc(NC(=O)CCC(F)(F)F)cc2C(=O)N([C@H](C)CO)C[C@@H]1C	none
CCOC(=O)[C@H]1[C@H]2COc3ccc(Br)cc3[C@H]2N2C(=O)CNC(=O)[C@@]12C	DENV2 CPE rescue 62.3 (no result: PGC1a acetyl inh)
N#C[C@H]1[C@@H](c2ccccc2-c2ccccc2)[C@@H](CO)N1C(=O)Cc1cccnc1	none (no result: PGC1a acetyl inh, CaV13 FRET inh, ERAP1 inh, DENV2 CPE rescue)
C[C@H]1CCCCO[C@H](CN(C)C(=O)C2CCCCC2)[C@@H](C)CN([C@@H](C)CO)C(=O)c2cc(NC(=O)CCC(F)(F)F)ccc2O1	none (no result: CaV13 FRET inh, DENV2 CPE rescue)
O=C(CC1S/C(=N/N=C/c2c[nH]c3ccccc23)NC1=O)Nc1ccccc1 (stereo not given)	PGC1a acetyl inh inconclusive, DENV2 CPE rescue 20
O=C(Nc1cccc(S(=O)(=O)N2CCCCC2)c1)c1cc2ccccc2o1	Ecoli rRNA inh -24
CCC(=O)N(C)C[C@H]1Oc2ncc(C#Cc3ccncc3)cc2C(=O)N([C@H](C)CO)C[C@H]1C	ERAP1 inh 76 (no result: CaV13 FRET inh)
O=C(NNC(=S)NC(=O)c1ccccc1[N+](=O)[O-])c1ccccc1O	none
Cc1cccc(NC(=O)CN(C)S(=O)(=O)c2cccc3cccnc23)c1	none (no result: ERAP1 inh)
CN(c1cccnc1)c1ccc(NC(=O)Cc2c[nH]c3ccccc23)cc1-c1ccc(F)c(F)c1	none (no result: PGC1a acetyl inh, CaV13 FRET inh, GSIS activator)
O=C(C[C@@H]1CC[C@H](NC(=O)Nc2ccc3c(c2)OCO3)[C@@H](CO)O1)NCc1ccccc1	none (no result: CaV13 FRET inh)
CCc1nc2ccc(C(=O)N3CCN(c4ccc([N+](=O)[O-])cc4)CC3)cc2nc1CC	Ecoli rRNA inh -23.0 (no result: PGC1a acetyl inh)
C[C@@H]1CN([C@@H](C)CO)C(=O)Cc2cc(NC(=O)Nc3ccc(F)cc3)ccc2O[C@@H]1CN(C)C(=O)Nc1cccc2ccccc12	DENV2 CPE rescue 41.0 (no result: CaV13 FRET inh)
CC(=O)Nc1cccc2c1O[C@H](CN(C)C(=O)OC(C)(C)C)[C@@H](C)CN(C)C2=O	none (no result: PGC1a acetyl inh, CaV13 FRET inh, ERAP1 inh, DENV2 CPE rescue)
CCCC#Cc1cnc2c(c1)C(=O)N([C@H](C)CO)C[C@H](C)[C@H](CN(C)C(=O)c1ccc3c(c1)OCO3)O2	none (no result: CaV13 FRET inh)
O=C(COc1ccc(Cl)cc1)NCCS(=O)(=O)N1CCN(c2ccccc2F)CC1	GSIS activator 40.6
CO[C@@H]1CN(C)C(=O)c2ccc(NC(=O)Nc3cc(F)ccc3F)cc2OC[C@@H](C)N(C(=O)c2ccccn2)C[C@@H]1C	none (no result: CaV13 FRET inh)
O=C(O)c1ccc(Nc2nc(-c3ccc([N+](=O)[O-])cc3)nc3ccccc23)cc1	Ecoli rRNA inh -21.0
C[C@H](O)C#Cc1cnc2c(c1)C(=O)N([C@@H](C)CO)C[C@@H](C)[C@H](CN(C)CC1CCCCC1)O2	none (no result: CaV13 FRET inh, ERAP1 inh)
C[N+]1(C)CCC(=C2c3ccccc3CC(=O)c3sccc32)CC1	PGC1a acetyl inh 93.7 (no result: Ecoli rRNA inh, ERAP1 inh, GSIS activator, DENV2 CPE rescue)
CCN1/C(=C/c2ccc3cc(C)cc(C)c3[n+]2CC)Sc2cc(C)ccc21	ERAP1 inh 34.9 (no result: PGC1a acetyl inh)
CNC[C@H]1OCCCC[C@@H](C)Oc2ccc(NC(=O)Nc3cccc4ccccc34)cc2C(=O)N([C@H](C)CO)C[C@@H]1C	none (no result: CaV13 FRET inh)
COc1ccc2c3c([nH]c2c1)[C@@H](CO)N(C(C)=O)CC31CN(Cc2cc(-c3ccccc3)on2)C1	none (no result: CaV13 FRET inh)
Cc1nc(C)c(C(=O)O)c(-c2ccsc2)c1C(=O)O	none (no result: ERAP1 inh)
COc1cccc(CNC(=O)C[C@H]2CC[C@H]3[C@@H](COc4ccc(NC(C)=O)cc4C(=O)N3C)O2)c1	DENV2 CPE rescue 28.1 (no result: CaV13 FRET inh)
COC(=O)C[C@H]1C[C@H]2c3cc(NC(=O)Nc4ccc(OC)cc4)ccc3O[C@H]2[C@@H](CO)O1	none (no result: PGC1a acetyl inh, CaV13 FRET inh, ERAP1 inh, DENV2 CPE rescue)
Cc1ccc(S(=O)(=O)N2CCCC2)cc1C(=O)O	PGC1a acetyl inh 59 (no result: Ecoli rRNA inh, ERAP1 inh, GSIS activator, DENV2 CPE rescue)
C[C@@H]1CN([C@@H](C)CO)S(=O)(=O)c2ccc(C#C[C@@H](C)O)cc2O[C@@H]1CN(C)Cc1ccccn1	none (no result: CaV13 FRET inh)
Cc1ccc2nc(-c3ccc(SCC(=O)Nc4nnc(C)s4)nc3)[nH]c2c1	GSIS activator 459.1 (no result: PGC1a acetyl inh, Ecoli rRNA inh, ERAP1 inh, DENV2 CPE rescue)
CCC(Sc1nc(N)c(NC(=O)c2ccc(OC)cc2)c(=O)[nH]1)C(=O)O (stereo not given)	CaV13 FRET inh 67 (no result: PGC1a acetyl inh)
O=C(Nc1cccc(O)c1)c1cccc(C(=O)Nc2cccc(O)c2)c1	none (no result: ERAP1 inh)
Cc1nc(NC(=O)CSc2ccc(-c3nc4ccccc4[nH]3)cn2)sc1C	GSIS activator 50.9 (no result: PGC1a acetyl inh, Ecoli rRNA inh, ERAP1 inh, DENV2 CPE rescue)
CCN(CC)CCCNC(=S)N1CCn2c(nc3ccccc32)C1	none (no result: Ecoli rRNA inh, ERAP1 inh, DENV2 CPE rescue)
Cc1ccc2nc(-c3ccc(NC(=S)NCC(C)(C)CN(C)C)cc3)sc2c1	Ecoli rRNA inh -36
Cc1c(NC(=O)c2ccc([N+](=O)[O-])o2)cccc1-c1nc2ncccc2o1	Ecoli rRNA inh -24
O=C(C[C@@H]1C=C[C@H](NC(=O)C2CCC2)[C@H](CO)O1)NCC1CC1	none (no result: CaV13 FRET inh)
